This passage reports growth results from PubChem BioAssay (NCI).

The panel holds about 83,000 compounds, 20% with a hit somewhere; the sample as a whole holds those more often.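 Single-concentration screen, 48 h exposure, 96-well plates. Endpoint: percent growth. Below 10 = active.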 Values without a mark were called inactive. Active and inactive are the calls of the source.

Holding throughout (assay): NCI-60 one-dose screen, 48 h (100 = growth as untreated, 0 = no growth, -100 = all killed)
In assay [1] the test system is T-47D breast. The settings on record: 10 µM.
Assay [2] concerns BT-549 breast. The settings on record: 10 µM.
Assay [3] relates to MDA-MB-435 melanoma. The settings on record: 10 µM.
For assay [4], the system named is SW-620 colon. Conditions: 10 µM.
Assay [5] relates to MCF7 breast. Conditions: 10 µM unless noted.
Assay [6] deals with HCT-116 colon. The settings on record: 10 µM.
The subject of assay [7] is HCC-2998 colon. Conditions: 10 µM.
Assay [8] concerns KM12 colon. Conditions: 10 µM.

`O=C(NC1CCCCC1)OCc1c(COC(=O)NC2CCCCC2)c(-c2ccc(Cl)c(Cl)c2)n2c1CCC2`: the growth in assay [1] is 20.8%; in assay [2] it was 53.7%; in assay [3] it was 56.3%; in assay [4], 32.6%; in assay [5] it was 27.4%; in assay [6] it was 15.5%. The growth in assay [7] was 30.5%; in assay [8], 56.3%.
With `C/C(O)=C(\C=N\C(N)=S)C(=O)Nc1ccccc1`, the growth in assay [1] is 102%; in assay [2] it was 108%; in assay [3] it was 110%; in assay [4], 110%; in assay [5], 102%; in assay [6] it was 102%. The growth is 110% in assay [7] and 104% in assay [8].
Consider `CC(=O)Cc1ccc(-c2ccccc2)cc1`, for which the growth was 97.6% in assay [1]; 109% in assay [2]; 114% in assay [3]; 108% in assay [4]; 93.3% in assay [5]; 103% in assay [6]. Moreover, the growth in assay [7] and in assay [8] was 101% each time.
In the case of `O=C(CCl)Nc1ccc2c(c1)C(=O)c1ccc(NC(=O)CCl)cc1C2=O`, the growth in assay [1] is -48.7% (active); in assay [2], -91% (active); in assay [3], -71.6% (active); in assay [4] it was -61.7% (active); in assay [5] it was -60.7% (active); in assay [6], -79.8% (active). The growth in assay [7] was -77.8% (active); in assay [8], -72.2% (active).
For the molecule `CC1(C(N)=O)CCC(C(=O)O)C1(C)C` (centres undefined), the growth in assay [1] was 91.3%; in assay [2] it was 99.7%; in assay [3], 97.4%; in assay [4] it was 111%; in assay [5] it was 88.4%; in assay [6], 99.7%. The growth is 99.4% in assay [7] and 111% in assay [8].
`C#CCSc1nnnn1-c1ccc(Br)c(C)c1`: the growth is 87.6% in assay [1]; 103% in assay [2]; 95.8% in assay [3]; 99.9% in assay [4]; 82.4% in assay [5]; 88% in assay [6]. Also, the growth in assay [7] is 121%; in assay [8], 102%.
`C/C=C/CC(C)C(O)C1C(=O)NC(CC)C(=O)N(C)CC(=O)N(C)C(CC(C)C)C(=O)NC(C(C)C)C(=O)N(C)C(CC(C)C)C(=O)NC(C)C(=O)NC(C)C(=O)N(C)C(CC(C)C)C(=O)N(C)C(CC(C)C)C(=O)N(C)C(C(C)C)C(=O)N1C` (centres undefined): the growth was 23.2% in assay [1]; -14.4% (active) in assay [2]; -6.76% (active) in assay [3]; 31.3% in assay [4]; 18.7% in assay [5]; 8.61% (active) in assay [6]. For the same molecule, the growth is 1.86% (active) in assay [7] and 17.7% in assay [8].
For `OCc1ccc(-c2ccc(-c3ccc(CO)s3)o2)s1`, the growth is -15.5% (active) in assay [1]; 58.4% in assay [2]; 38% in assay [3]; 10.9% in assay [4]; 9.78% (active) in assay [5]; 5.2% (active) in assay [6]. Besides, the growth in assay [7] was -14.5% (active); in assay [8], 81.5%.
Take `O=[N+]([O-])c1ccc(-c2ncc(-c3ccc(Br)cc3)o2)cc1`: the growth in assay [1] is 94.7%; in assay [2], 113%; in assay [3], 108%; in assay [4] it was 93.5%; in assay [5] it was 87.4%; in assay [6], 91.4%. For the same molecule, the figures for the growth in assay [7] and in assay [8] were 88.2% and 119%, respectively.
Turning to `C#CC(C(C)C)N(CCO)CCCC` (centres undefined), the growth in assay [1] is 100%; in assay [2], 112%; in assay [3], 98.6%; in assay [4], 107%; in assay [5], 93.9%; in assay [6], 104%. Moreover, the growth in assay [7] was 111%; in assay [8], 109%.
As for `CCOC(=O)C1=C(Nc2ccc(Br)cc2)C(=O)N(CC)C1`, the growth was 107% in assay [1]; 86.9% in assay [2]; 101% in assay [3]; 100% in assay [4]; 105% in assay [5]; 95.9% in assay [6]. The growth in assay [7] and in assay [8] was 101% in each case.
For the molecule `C1CNC(C2=NCCN2)=N1`, the growth in assay [1] is 101%; in assay [2], 111%; in assay [3] it was 93.4%; in assay [4], 100%; in assay [5], 98.7%; in assay [6], 96.7%. The growth is 92.3% in assay [7] and 95.4% in assay [8].
Regarding `CC(=O)Oc1ccc(Br)cc1C(=O)O`, the growth was 97.6% in assay [1]; 97.7% in assay [2]; 104% in assay [3]; 107% in assay [4]; 94.3% in assay [5]; 95.4% in assay [6]. Besides, the growth was 100% in assay [7] and 115% in assay [8].
`CN(C)C(=O)Oc1cccc([N+](C)(C)C)c1`: the growth in assay [1] is 99.8%; in assay [2], 112%; in assay [3], 105%; in assay [4], 108%; in assay [5] it was 87%; in assay [6] it was 109%. In addition, the growth was 106% in assay [7] and 102% in assay [8].
Take `CC1=CC(=O)c2ccccc2C1=O`: the growth is 98.7% in assay [1]; 116% in assay [2]; 107% in assay [3]; 106% in assay [4]; 100% in assay [5]; 104% in assay [6]. Further, the values for the growth in assay [7] and in assay [8] were 108% and 104%, respectively.
In the case of `Cc1cccc(C(=O)N(C(C)C)C(C)C)c1`, the growth in assay [1] was 83.9%; in assay [2], 105%; in assay [3], 106%; in assay [4], 96.4%; in assay [5] it was 98.9%; in assay [6] it was 94.7%. Moreover, the growth was 109% in assay [7] and 104% in assay [8].
Turning to `CCOC(=O)C(O)C(O)C(=O)OCC` (centres undefined), the growth in assay [1] was 98%; in assay [2], 107%; in assay [3] it was 108%; in assay [4], 101%; in assay [5], 107%; in assay [6], 103%. Besides, the growth was 111% in assay [7] and 102% in assay [8].
In the case of `Cc1ccc(Cl)cc1NC(=O)N(C)CCO`, the growth in assay [1] is 104%; in assay [2], 116%; in assay [3], 117%; in assay [4], 137%; in assay [5], 88.7%; in assay [6] it was 112%. For the same molecule, the values for the growth in assay [7] and in assay [8] were 104% and 120%, respectively.
